Values without a mark were called inactive. Results filed as inconclusive are left out. Active and inactive are the calls of the source. Unless noted, calls follow the shape of the dose curve; as a rule, active = well fitted curve in the direction sought with a large enough effect; inconclusive = small, poorly fitted or top-dose-only effect, or another doubt; inactive = no such curve, though single readings can be large; an effect the other way counts as inactive or inconclusive.
Assays:
[1] = biological target: Lysosomal acid glucosylceramidase (Homo sapiens) (UniProt P04062); experiment: Glucocerebrosidase-p2 (AID 348; in the data active = potency below about 10 µM; also: potency is read from the fitted curve at half-maximal effect); conditions: purified GBA, blue fluorogenic substrate, 40 min
Method in brief: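 Compounds titrated from 0.6 nM upwards against 0.2 nM enzyme in pH 5.9 citric acid/KH2PO4, taurocholate, tween-20; blue fluorogenic substrate 80 uM, 40 min room temperature, stopped and read Ex 365/Em 440 for AC50.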

[2] = AP1 Signaling Pathway (AID 357; active = well fitted curve in either direction with a large enough effect, not every such curve was filed as active;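 also: ME-180 reporter cells stimulated with EGF at its EC50 level; % is scaled to controls: 0 for no effect and ±100 for the full control effect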); conditions: ME-180 AP-1-bla reporter, EGF-induced, beta-lactamase ratio, 5 h; at 7.69 µM (top of the series) unless noted
Method in brief: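 Modulation of EGF-driven AP-1 transcription was assessed with a beta-lactamase reporter in ME-180 cells. Compound and EC50 EGF were co-incubated 5 hours at 37 °C before 2.5-hour CCF4 loading at room temperature and dual-emission reading.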

[3] = biological target: Cytochrome P450 1A2 (Homo sapiens) (UniProt P05177); experiment: p450-cyp1a2 (AID 410; calls by dose curve; also: potency is read from the fitted curve at half-maximal effect); conditions: recombinant CYP1A2, luciferin-ME demethylation, luminescence; series mostly up to 57 µM
Method in brief: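 Human CYP1A2 (20nM) demethylated Luciferin-ME at its Km (100uM) in 100mM KPO4. After 10 min compound preincubation, NADPH regeneration ran the reaction 60 min at room temperature. Luciferin was read by luminescence, normalized to 57 uM furafylline.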

[4] = Stat Signaling Pathway (AID 446; active = well fitted curve in either direction with a large enough effect, not every such curve was filed as active;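 also: ME-180 cervical cancer cells given 40 pM IL-6 alongside compound; SIE-controlled beta-lactamase reporter measured as 460/530 nm FRET emission ratio; % is scaled to controls: 0 for no effect and ±100 for the full control effect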); conditions: ME-180 SIE beta-lactamase reporter, IL-6 stimulated, 5 h; at 7.69 µM (top of the series) unless noted
Method in brief: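 ME-180 SIE-bla cells; overnight plating; cpd + IL-6 40 pM, 5 h, 37 C; LiveBLAzer 2.5 h RT; 460/530 nm emission ratio. Normalized to 300 pM IL-6 and 125 nM JAK inhibitor controls.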

[5] = biological target: Glucocorticoid receptor (Homo sapiens) (UniProt P04150); experiment: GR-GFP Redistribution (AID 450;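 active = compounds whose dose series gives a full or clear partial fitted curve of increased nuclear translocation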; also: potency is read from the fitted curve at half-maximal effect); conditions: U2OS GR-GFP nuclear translocation, laser cytometry, 2 h
[6] = biological target: Glucocorticoid receptor (Homo sapiens) (UniProt P04150); experiment: GR-EFC Redistribution (AID 451; calls by dose curve; also: potency is read from the fitted curve at half-maximal effect); conditions: CHO-K1 GR-EFC translocation, beta-gal luminescence, 2 h
Method in brief: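 CHO-K1 cells expressing nuclear EA and GR-ED fragments of b-gal; compounds titrated up to 46 uM final, 2 h at 37 C. GR nuclear translocation read as complemented b-gal luminescence after 1 h RT detection.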

[7] = biological target: Mitogen-activated protein kinase 10 (Mus musculus) (UniProt Q61831); experiment: JNK3 AlphaScreen Assay (AID 530; active = well fitted curve in either direction with a large enough effect, not every such curve was filed as active;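 also: kinase came from lysate of stimulated human HepG2 cells; signal reports phosphorylation of biotinylated GST-cJun 1-79 at Ser73 with 10 µM ATP; % is scaled to controls: 0 for no effect and ±100 for the full control effect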); conditions: JNK3 lysate, c-Jun phosphorylation; series mostly up to 57.1 µM
Method in brief: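 qHTS format: compounds tested as titrations against IL-1beta/TNF-alpha-activated HepG2 lysate JNK3 with biotin-GST-cJun substrate and 10 uM ATP at room temperature. Loss of anti-phospho-cJun AlphaScreen signal indicates inhibition.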

[8] = biological target: 3',5'-cyclic-AMP phosphodiesterase 4B (Homo sapiens) (UniProt Q07343); experiment: qHTS Assay for Inhibitors of PDE-IV (AID 607; active = well fitted activation curve with a large enough effect in the main read-out, with a control signal flat, not every such curve was filed as active; also: % of control where 0% means no effect); conditions: HEK293 ACTOne CNG channel cells, membrane potential fluorescence; series mostly up to 22.9 µM
Method in brief: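 ACTOne HEK293 cells carry a modified cAMP-gated CNG channel and express endogenous PDE4; plated 1000 cells/well, compounds up to 22.9 uM final. Membrane-potential dye fluorescence (ex 535/em 590) was read; parental cells received 10 uM forskolin + 100 uM RO 20-1724.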

[9] = biological target: Cytochrome P450 3A4 (Homo sapiens) (UniProt P08684); experiment: qHTS Assay for Activators of Cytochrome P450 3A4 (AID 885); conditions: recombinant CYP3A4, Luciferin-PPXE luminescence, 60 min; series mostly up to 57.1 µM; also: nearly all actives have a fitted effect of over 65% in size
Method in brief: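 20nM CYP3A4 + 25uM Luciferin-PPXE (=KM), 200mM KPO4; cpd 10 min RT; NADPH regen, 60 min RT; stop w/ detection buffer, 20 min; luminescence. Normalized to 57 uM ketoconazole.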

[10] = biological target: Dual specificity protein kinase CLK4 (Homo sapiens) (UniProt Q9HAZ1); experiment: qHTS Assay for Inhibitors of CDC-like Kinase 4 (Kinase-Glo Assay) (AID 1770); conditions: recombinant Clk4, Kinase-Glo ATP depletion luminescence; series mostly up to 66.7 µM; also: nearly all actives have a fitted effect of over 65% in size; also: potency is read from the fitted curve at half-maximal effect
Method in brief: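 25 nM Clk4 with 100 uM RS repeat peptide and 1 uM ATP (final) in Tris pH7.5, 10 mM MgCl2, 4.5 h at room temperature. Remaining ATP measured by Kinase-Glo luciferase luminescence.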

[11] = biological target: Dual specificity protein kinase CLK4 (Homo sapiens) (UniProt Q9HAZ1); experiment: qHTS Assay for Inhibitors of CDC-like Kinase 4 (ADP-Glo Assay) (AID 1771); conditions: recombinant CLK4, ADP-Glo luminescence; series mostly up to 80 µM; also: nearly all actives have a fitted effect of over 70% in size; also: potency is read from the fitted curve at half-maximal effect
Method in brief: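 Clk4 (25 nM) was incubated 1 hr at room temperature with 100 uM RS repeat peptide and 1 uM ATP in buffer with 2 mM MgCl2, 0.5 mM EGTA, 2.5 mM DTT. ADP formed was quantified by ADP-Glo luminescence.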

[12] = biological target: Ubiquitin carboxyl-terminal hydrolase 1 (Homo sapiens) (UniProt O94782); experiment: Inhibitors of USP1/UAF1: Pilot qHTS (AID 504865); conditions: purified USP1/UAF1, Ub-rhodamine cleavage fluorescence; series mostly up to 54.9 µM;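 also: rhodamine fluorescence freed from ubiquitin-rhodamine substrate followed over time; top concentration of the series differs between compounds; % is scaled to controls: 0 for no effect and ±100 for the full control effect; nearly all actives have a fitted effect of over 35% in size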
Method in brief: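 USP1/UAF1 complex at 1 nM preincubated 15 min at room temperature with compound, then Ub-Rho substrate added at 150 nM final. Fluorescence (480/540 nm) read kinetically in 50 mM HEPES pH 7.8, 0.5 mM EDTA, 1 mM TCEP, 0.1 mg/ml BSA, 0.01% Tween-20.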

[13] = Primary qHTS for small molecule stabilizers of the endoplasmic reticulum resident proteome: Secreted ER Calcium Modulated Protein (SERCaMP) assay (AID 1508630); conditions: SH-SY5Y GLuc-SERCaMP (Gaussia luciferase released on ER calcium loss) secretion, thapsigargin, luminescence; series mostly up to 38.4 µM; also: % is scaled to controls: 0 for no effect and ±100 for the full control effect
Method in brief: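 GLuc-SERCaMP-expressing SH-SY5Y cells, pretreated 16 h with compound, are challenged with thapsigargin to empty ER calcium stores; after 4 h, coelenterazine is added directly to the medium and luminescence is imaged.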

[14] = NFAT Signaling Pathway (AID 444; active = well fitted curve in either direction with a large enough effect, not every such curve was filed as active); conditions: Jurkat NFAT-bla M1, carbachol, beta-lactamase ratio, 5 h; at 7.69 µM (top of the series) unless noted
Method in brief: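 Jurkat cells with NFAT-driven β-lactamase reporter and co-expressed M1 receptor, stimulated with carbachol (final 1 uM, ~EC50), compound titration, 5 h at 37 °C. CCF4 loaded 1 h at RT; 460/530 nm ratio gave %activity and AC50.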

[15] = biological target: Cytochrome P450 2C9 (Homo sapiens) (UniProt P11712); experiment: qHTS Assay for Inhibitors and Substrates of Cytochrome P450 2C9 (AID 883); conditions: recombinant CYP2C9, luciferin-H luminescence, 60 min; series mostly up to 57.1 µM; also: % is scaled to controls: 0 for no effect and ±100 for the full control effect; nearly all actives have a fitted effect of over 60% in size
Method in brief: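 10nM CYP2C9 + 100uM Luciferin-H (=KM), 25mM KPO4; cpd 10 min 37C; NADPH regen, 60 min 37C; stop/detect with P450 Glo-Buffer 20 min; luminescence. Norm. to 57uM sulphaphenazole as full inhibition.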

[16] = biological target: Cytochrome P450 3A4 (Homo sapiens) (UniProt P08684); experiment: qHTS Assay for Inhibitors and Substrates of Cytochrome P450 3A4 (AID 884); conditions: recombinant CYP3A4, Luciferin-PPXE luminescence; series mostly up to 57.1 µM; also: potency is read from the fitted curve at half-maximal effect; nearly all actives have a fitted effect of over 50% in size
Method in brief: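 20 nM human CYP3A4 with 25 uM Luciferin-PPXE (at KM) in 200 mM KPO4, preincubated 10 min with compound; NADPH regeneration started a 60 min RT reaction. Luciferin detected by luminescence, normalized to 57 uM ketoconazole as full inhibition.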

[17] = biological target: Cytochrome P450 2D6 (Homo sapiens) (UniProt P10635); experiment: qHTS Assay for Inhibitors and Substrates of Cytochrome P450 2D6 (AID 891); conditions: recombinant CYP2D6, luciferin-ME EGE luminescence; series mostly up to 57.1 µM; also: potency is read from the fitted curve at half-maximal effect; nearly all actives have a fitted effect of over 60% in size
Method in brief: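 Human CYP2D6 (5 nM) with 30 uM Luciferin-ME EGE (at Km) in 100 mM KPO4, compound preincubated 10 min, then NADPH regeneration system for 60 min at room temperature. Luciferin read by luminescence; normalized to 1.43 uM quinidine.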

[18] = qHTS Assay for Identification of Small Molecule Agonists for Hypoxia Response Element Signaling Pathway (AID 914; active = well fitted activation curve with a large enough effect in the signal ratio, with a control signal flat, not every such curve was filed as active; the % refers to the signal ratio; also: % of control where 0% means no effect); conditions: ME-180 (cervical carcinoma) HRE-bla reporter, beta-lactamase ratio, CoCl2, 17 h; activation: stronger effect = higher value
Method in brief: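 In Opti-MEM containing 0.5% dialyzed FBS and 10 mM HEPES, ME-180 HRE-bla cells received a compound titration and EC50 CoCl2. They were incubated 17 hours, then CCF4-loaded 2.5 hours at room temperature before ratio reading.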

Cytochrome P450 3A4 (Homo sapiens), sequence (P08684 whole entry, looked up): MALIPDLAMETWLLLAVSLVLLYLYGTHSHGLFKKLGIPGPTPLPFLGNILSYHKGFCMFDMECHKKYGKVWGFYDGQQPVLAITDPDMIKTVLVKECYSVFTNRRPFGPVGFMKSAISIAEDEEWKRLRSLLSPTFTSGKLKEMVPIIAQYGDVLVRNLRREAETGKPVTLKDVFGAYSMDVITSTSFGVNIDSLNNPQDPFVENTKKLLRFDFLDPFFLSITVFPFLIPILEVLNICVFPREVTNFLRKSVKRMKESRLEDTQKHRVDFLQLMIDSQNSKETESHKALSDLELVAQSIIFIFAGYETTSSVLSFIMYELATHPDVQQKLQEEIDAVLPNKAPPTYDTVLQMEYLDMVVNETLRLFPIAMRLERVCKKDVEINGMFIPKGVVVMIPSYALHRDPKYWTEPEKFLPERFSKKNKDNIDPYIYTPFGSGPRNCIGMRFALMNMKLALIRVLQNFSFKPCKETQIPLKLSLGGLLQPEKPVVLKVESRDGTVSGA
Dual specificity protein kinase CLK4 (Homo sapiens), sequence (Q9HAZ1 whole entry, looked up): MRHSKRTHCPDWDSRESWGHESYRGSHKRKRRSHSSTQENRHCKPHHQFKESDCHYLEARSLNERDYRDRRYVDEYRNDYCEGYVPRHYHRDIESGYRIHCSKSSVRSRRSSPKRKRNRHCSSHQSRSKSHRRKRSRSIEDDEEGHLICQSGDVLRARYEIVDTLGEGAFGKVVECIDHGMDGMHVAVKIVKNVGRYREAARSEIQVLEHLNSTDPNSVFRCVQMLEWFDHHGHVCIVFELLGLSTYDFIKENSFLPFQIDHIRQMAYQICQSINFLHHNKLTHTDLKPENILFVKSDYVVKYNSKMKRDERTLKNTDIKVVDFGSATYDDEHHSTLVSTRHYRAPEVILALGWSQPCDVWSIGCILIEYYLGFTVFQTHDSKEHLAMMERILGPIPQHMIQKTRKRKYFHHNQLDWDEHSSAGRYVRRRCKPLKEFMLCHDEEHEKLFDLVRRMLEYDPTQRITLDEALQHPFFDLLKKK
3',5'-cyclic-AMP phosphodiesterase 4B (Homo sapiens), sequence (Q07343 whole entry, looked up): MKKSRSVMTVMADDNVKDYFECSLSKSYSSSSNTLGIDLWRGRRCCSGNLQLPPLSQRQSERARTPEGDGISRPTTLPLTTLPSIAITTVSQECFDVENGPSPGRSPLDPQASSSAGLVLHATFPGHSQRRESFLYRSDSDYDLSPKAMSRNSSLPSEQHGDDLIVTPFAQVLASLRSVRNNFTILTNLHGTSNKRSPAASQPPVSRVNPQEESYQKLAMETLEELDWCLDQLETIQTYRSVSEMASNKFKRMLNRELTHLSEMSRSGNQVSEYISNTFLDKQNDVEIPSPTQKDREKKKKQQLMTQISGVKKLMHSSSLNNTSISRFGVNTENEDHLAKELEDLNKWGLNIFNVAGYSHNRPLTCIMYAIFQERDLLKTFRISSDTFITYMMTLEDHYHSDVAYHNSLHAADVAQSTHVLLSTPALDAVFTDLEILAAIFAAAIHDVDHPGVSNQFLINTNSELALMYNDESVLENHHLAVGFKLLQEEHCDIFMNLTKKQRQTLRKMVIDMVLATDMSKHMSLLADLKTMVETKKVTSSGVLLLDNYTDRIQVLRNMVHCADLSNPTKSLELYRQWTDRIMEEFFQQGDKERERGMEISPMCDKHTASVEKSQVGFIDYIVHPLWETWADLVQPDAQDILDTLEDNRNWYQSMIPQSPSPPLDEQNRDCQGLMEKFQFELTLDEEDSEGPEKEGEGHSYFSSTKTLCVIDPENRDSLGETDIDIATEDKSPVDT
Ubiquitin carboxyl-terminal hydrolase 1 (Homo sapiens), sequence (O94782 whole entry, looked up): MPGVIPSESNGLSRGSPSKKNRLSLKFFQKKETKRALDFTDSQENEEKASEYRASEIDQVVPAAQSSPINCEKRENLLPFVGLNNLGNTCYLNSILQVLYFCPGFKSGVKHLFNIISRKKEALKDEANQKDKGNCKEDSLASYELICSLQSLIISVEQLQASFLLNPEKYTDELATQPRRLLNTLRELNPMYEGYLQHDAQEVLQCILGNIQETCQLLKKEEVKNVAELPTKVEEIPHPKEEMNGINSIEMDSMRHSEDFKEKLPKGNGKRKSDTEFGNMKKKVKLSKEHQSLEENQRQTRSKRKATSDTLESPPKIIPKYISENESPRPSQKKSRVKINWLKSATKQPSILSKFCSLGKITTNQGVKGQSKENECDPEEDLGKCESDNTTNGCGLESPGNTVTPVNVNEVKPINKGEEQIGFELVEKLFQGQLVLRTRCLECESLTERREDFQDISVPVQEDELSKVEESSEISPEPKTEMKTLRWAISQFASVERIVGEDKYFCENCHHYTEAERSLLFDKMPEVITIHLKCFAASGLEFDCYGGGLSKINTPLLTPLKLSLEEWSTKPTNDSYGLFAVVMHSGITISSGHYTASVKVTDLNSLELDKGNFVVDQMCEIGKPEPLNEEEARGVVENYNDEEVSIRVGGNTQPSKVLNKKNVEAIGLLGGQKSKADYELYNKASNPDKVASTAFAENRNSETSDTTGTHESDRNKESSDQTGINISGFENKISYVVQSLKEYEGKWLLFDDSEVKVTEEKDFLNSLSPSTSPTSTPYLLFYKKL
Glucocorticoid receptor (Homo sapiens), sequence (P04150 whole entry, looked up, the tested form may be a part): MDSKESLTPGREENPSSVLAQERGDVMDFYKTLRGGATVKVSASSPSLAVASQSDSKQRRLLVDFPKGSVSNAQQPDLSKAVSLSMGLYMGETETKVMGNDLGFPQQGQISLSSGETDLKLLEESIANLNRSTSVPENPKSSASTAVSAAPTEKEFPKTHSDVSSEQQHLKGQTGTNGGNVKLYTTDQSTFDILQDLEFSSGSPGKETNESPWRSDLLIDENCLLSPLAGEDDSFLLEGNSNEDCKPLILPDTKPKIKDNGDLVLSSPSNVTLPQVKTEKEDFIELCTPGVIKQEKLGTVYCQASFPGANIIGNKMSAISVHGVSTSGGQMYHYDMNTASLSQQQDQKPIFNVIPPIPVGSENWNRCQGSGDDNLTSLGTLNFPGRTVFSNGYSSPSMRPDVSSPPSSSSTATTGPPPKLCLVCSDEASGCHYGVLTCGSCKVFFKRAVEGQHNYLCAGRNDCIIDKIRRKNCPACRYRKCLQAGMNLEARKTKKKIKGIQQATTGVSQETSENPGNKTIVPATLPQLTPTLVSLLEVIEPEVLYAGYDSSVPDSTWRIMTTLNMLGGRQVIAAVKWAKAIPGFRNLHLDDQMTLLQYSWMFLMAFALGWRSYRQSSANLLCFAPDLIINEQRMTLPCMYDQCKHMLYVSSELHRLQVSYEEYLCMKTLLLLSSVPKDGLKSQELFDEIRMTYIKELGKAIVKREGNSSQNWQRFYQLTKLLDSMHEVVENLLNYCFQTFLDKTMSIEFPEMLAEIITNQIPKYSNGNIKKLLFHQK
Lysosomal acid glucosylceramidase (Homo sapiens), sequence (P04062 whole entry, looked up): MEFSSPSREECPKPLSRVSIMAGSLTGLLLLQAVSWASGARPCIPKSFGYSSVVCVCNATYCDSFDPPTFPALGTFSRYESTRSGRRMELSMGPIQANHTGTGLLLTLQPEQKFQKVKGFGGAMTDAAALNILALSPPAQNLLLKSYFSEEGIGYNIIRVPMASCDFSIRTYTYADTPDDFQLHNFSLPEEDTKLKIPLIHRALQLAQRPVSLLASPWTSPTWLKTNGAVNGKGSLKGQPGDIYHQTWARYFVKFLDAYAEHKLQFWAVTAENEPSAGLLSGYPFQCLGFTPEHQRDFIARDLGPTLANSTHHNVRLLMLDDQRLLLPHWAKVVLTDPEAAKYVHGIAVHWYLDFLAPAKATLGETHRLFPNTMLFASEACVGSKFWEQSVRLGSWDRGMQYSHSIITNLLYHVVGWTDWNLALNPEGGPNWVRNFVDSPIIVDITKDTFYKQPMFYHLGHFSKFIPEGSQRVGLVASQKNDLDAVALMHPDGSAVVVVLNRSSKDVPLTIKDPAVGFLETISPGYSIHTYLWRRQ
Cytochrome P450 1A2 (Homo sapiens), sequence (P05177 whole entry, looked up): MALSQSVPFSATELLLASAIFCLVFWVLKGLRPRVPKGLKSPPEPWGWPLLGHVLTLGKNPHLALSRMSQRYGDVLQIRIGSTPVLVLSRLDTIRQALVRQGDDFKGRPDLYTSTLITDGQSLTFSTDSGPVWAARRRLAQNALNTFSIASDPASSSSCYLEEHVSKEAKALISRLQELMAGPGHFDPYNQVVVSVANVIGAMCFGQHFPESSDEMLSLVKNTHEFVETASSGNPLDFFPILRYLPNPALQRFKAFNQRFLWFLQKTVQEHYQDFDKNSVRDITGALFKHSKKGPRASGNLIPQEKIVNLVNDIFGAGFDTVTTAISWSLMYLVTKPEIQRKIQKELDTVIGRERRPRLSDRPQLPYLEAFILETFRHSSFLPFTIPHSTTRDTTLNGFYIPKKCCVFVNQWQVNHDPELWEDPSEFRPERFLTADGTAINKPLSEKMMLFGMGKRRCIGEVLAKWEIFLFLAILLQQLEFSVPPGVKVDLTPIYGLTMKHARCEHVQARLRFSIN
Cytochrome P450 2C9 (Homo sapiens), sequence (P11712 whole entry, looked up): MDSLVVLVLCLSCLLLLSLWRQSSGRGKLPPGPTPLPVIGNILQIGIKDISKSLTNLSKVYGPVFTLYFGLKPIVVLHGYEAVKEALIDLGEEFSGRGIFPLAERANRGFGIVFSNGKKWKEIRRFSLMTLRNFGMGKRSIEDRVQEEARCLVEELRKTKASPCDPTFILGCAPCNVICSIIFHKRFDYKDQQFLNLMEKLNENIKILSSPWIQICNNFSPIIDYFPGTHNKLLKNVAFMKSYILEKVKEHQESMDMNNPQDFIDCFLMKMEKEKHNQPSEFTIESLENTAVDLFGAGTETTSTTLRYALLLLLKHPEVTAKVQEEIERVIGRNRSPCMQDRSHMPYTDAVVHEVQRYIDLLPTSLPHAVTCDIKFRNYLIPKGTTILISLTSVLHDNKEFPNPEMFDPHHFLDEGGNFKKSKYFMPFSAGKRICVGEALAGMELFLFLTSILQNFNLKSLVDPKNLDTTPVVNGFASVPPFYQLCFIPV

| SMILES | Potency [1] [µM] | activity change, negative = inhibition [2] [%] | Potency [3] | activity, negative = inhibition [4] [%] | Potency [5] [µM] | Potency [6] [µM] | Potency [7] | Potency [8] | Potency [9] | Potency [10] | Potency [11] | Potency [12] | outcome [13] | activity change, negative = inhibition [14] [%] | activity change, negative = inhibition [15] | Potency [16] | Potency [17] | activation [18] [%] |
| --- | --- | --- | --- | --- | --- | --- | --- | --- | --- | --- | --- | --- | --- | --- | --- | --- | --- | --- |
| CC(=O)NCCNc1ncnc2ccc(-c3ccccc3C#N)cc12 | > 11.4 | -5.09 | 3.98 µM (active) | 6.69 | > 46 | > 46 | inactive | inactive | inactive | 14.1 µM (active) | 14.1 µM (active) | inactive | inactive |  |  |  |  |  |
| CC(=O)NCCNc1nc(-c2ccccc2C)nc2ccccc12 | > 11.4 | 7.34 | 6.31 µM (active) | 7.37 | > 46 | > 46 | inactive |  |  | 22.4 µM (active) | 15.8 µM (active) | inactive | inactive | -9.21 | 46.4% [at 2.29 µM] | 5.01 µM (active) | 5.01 µM (active) | -1 |
| Cc1cnc(CNc2cc(-c3cccc(C#N)c3)ncn2)cn1 | > 11.4 | 8.07 | 15.8 µM (active) | 7.04 | > 46 | > 46 | inactive | inactive | inactive | 31.6 µM (active) | 35.5 µM (active) | inactive | inactive | 25.8 |  |  |  |  |
| COc1ccc2[nH]cc(CCNc3ccnc(-c4cccc(C#N)c4)n3)c2c1 | > 11.4 | -12.9 |  | -8.5 | > 46 | > 46 | inactive | inactive |  | 12.6 µM (active) | 12.6 µM (active) | inactive | inactive | 23.2 |  |  |  |  |
| COCCn1c(=O)c(C)nc2cnc(OC)nc21 | > 11.4 | -9.91 |  | -16.1 | > 9.22 | > 46 | inactive | inactive | inactive | inactive | inactive | inactive | inactive | 5.14 |  |  |  |  |
| COc1ccccc1CCn1c(=O)cnc2cncnc21 | > 11.4 | -0.594 |  | -7.13 | > 9.22 | > 46 | inactive | inactive |  | 17.8 µM (active) | 25.1 µM (active) | inactive | inactive | 6.39 |  |  |  |  |
| N#CCCn1c(=O)c(-c2ccccc2)nc2cnc(N3CCOCC3)nc21 | > 11.4 | 20.5 | 10 µM (active) |  | > 9.22 | > 46 | inactive | inactive |  | inactive | inactive | inactive | inactive |  |  |  |  |  |

Source: PubChem BioAssay (NCATS)
